Results filed as inconclusive are left out. Where a call stands in place of a potency, no number is given. The source made the active and inactive calls. Unless noted, the call rests on the fitted dose curve; in most records, active means well fitted curve in the direction sought with a large enough effect; inconclusive means small, poorly fitted or top-dose-only effect, or another doubt; inactive means no such curve, though single readings can be large; an effect the other way counts as inactive or inconclusive.
How the values were obtained:
[1] = qHTS assay for measurement of the activity of small molecule inhibitors on Zika virus induced Caspase-3 activity in human iPSC derived neural progenitor cells (hNPCs) (AID 1224857); further: nearly all actives have a fitted effect of over 65% in size
How it was run: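 Values are percent inhibition of virus-induced caspase-3/7 signal, scaled between uninfected cells and ZIKV-infected cells. Infection used 2 FFU/cell for 6 h after 1 h compound exposure.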

[2] = qHTS assay for measurement of the activity of small molecule inhibitors on Zika virus induced Caspase-3 activity in human astrocytoma cells (AID 1224859)
How it was run: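 Compound added 1 h pre-infection; ZIKV 2 FFU/cell on SNB-19 cells, 6 h, 37 C/5% CO2. Caspase-Glo 3/7 luminescence; values as % inhibition of ZIKV-induced caspase activity.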

[3] = qHTS assay to identify small molecule inhibitors of chordoma cells - UCH-1 (AID 1259355); further: nearly all actives have a fitted effect of over 55% in size
How it was run: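 Luminescent ATP read-out (CellTiter-Glo, 30min at room temperature) measured viability of UCH-1 cells exposed for 48hr to test drugs at 15 concentrations, co-dosed with a five-agent combination of auranofin, camptothecin, doxorubicin, rubitecan and topotecan.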

[4] = qHTS assay to identify small molecule inhibitors of chordoma cells - UCH-2 (AID 1259356)
[5] = P-glycoprotein substrates identified in KB-8-5-11 adenocarcinoma cell line, qHTS therapeutic library screen (AID 1346987); further: nearly all actives have a fitted effect of over 65% in size; further: potency means the concentration at half of the fitted maximal effect
How it was run: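 P-gp-mediated resistance screen: KB-8-5-11 cells treated 72 h with compounds in dose-response. CellTiter-Glo viability.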

[6] = NS1 protein of Zika virus - qHTS assay to identify small molecule inhibitors in human HEK 293 cells (AID 1347053); further: nearly all actives have a fitted effect of over 55% in size
How it was run: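 Inhibition of NS1 expression was scored in HEK 293 cells given compound 1 h ahead of MR766 virus (MOI = 0.5). Following 24 h at 37 C, two anti-NS1 antibodies generated a TR-FRET signal, scaled between uninfected and infected controls.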

[7] = Natriuretic polypeptide receptor (hNpr1) antagonism - Pilot counterscreen GloSensor control cell line (AID 1347045; calls by dose curve)
How it was run: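 This counterscreen uses HEK293 cells expressing the GIP/pGS-40F cGMP biosensor. Compound-treated cells are challenged with 50 uM sodium nitroprusside, and the luciferase signal is compared before and after stimulation.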

[8] = biological target: Atrial natriuretic peptide receptor 1 (Homo sapiens) (UniProt P16066); experiment: Natriuretic polypeptide receptor (hNpr1) antagonism - Pilot screen (AID 1347049; calls by dose curve;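 further: agonist-evoked cGMP luminescence read 20 min after hNppA addition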)
Atrial natriuretic peptide receptor 1 (Homo sapiens), sequence (P16066 whole entry, looked up): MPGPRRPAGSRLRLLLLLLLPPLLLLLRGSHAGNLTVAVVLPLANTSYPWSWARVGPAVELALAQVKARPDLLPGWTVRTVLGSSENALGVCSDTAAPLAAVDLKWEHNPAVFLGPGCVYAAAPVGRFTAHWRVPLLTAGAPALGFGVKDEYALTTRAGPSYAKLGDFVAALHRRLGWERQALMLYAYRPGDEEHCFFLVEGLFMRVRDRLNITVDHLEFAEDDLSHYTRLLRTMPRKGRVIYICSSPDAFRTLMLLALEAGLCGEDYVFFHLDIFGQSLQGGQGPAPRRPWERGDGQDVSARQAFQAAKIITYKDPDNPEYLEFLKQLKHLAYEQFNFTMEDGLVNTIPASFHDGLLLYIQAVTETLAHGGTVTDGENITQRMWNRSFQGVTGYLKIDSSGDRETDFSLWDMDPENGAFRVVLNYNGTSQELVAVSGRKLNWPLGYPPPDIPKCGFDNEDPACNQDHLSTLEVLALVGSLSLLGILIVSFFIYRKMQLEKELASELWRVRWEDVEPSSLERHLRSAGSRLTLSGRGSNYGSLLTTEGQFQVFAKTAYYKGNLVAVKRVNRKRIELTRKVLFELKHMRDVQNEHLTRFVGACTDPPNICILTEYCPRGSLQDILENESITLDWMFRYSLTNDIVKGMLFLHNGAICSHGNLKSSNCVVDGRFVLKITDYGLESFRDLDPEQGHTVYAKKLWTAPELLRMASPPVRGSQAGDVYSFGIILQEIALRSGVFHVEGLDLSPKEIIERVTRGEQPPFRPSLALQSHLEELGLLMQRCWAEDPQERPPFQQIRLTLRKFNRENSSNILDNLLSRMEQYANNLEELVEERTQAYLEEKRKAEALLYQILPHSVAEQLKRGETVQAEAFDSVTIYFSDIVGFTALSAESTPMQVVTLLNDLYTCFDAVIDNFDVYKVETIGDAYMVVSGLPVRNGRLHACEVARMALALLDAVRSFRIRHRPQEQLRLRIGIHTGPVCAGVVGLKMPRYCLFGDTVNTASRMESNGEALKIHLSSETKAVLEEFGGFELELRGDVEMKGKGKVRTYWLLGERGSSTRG
How it was run: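 HEK293 cells co-expressing hNpr1 and the GloSensor pGS-40F cGMP luciferase sensor were preloaded with 2% GloSensor reagent for 2 h. Compounds were added for 30 min at room temperature, then cells were stimulated with 0.1 nM hNppA for 20 min before luminescence readout.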

[9] = biological target: Atrial natriuretic peptide receptor 2 (Homo sapiens) (UniProt P20594); experiment: Natriuretic polypeptide receptor (hNpr2) antagonism - Pilot subtype selectivity assay (AID 1347050; calls by dose curve)
Atrial natriuretic peptide receptor 2 (Homo sapiens), sequence (P20594 whole entry, looked up): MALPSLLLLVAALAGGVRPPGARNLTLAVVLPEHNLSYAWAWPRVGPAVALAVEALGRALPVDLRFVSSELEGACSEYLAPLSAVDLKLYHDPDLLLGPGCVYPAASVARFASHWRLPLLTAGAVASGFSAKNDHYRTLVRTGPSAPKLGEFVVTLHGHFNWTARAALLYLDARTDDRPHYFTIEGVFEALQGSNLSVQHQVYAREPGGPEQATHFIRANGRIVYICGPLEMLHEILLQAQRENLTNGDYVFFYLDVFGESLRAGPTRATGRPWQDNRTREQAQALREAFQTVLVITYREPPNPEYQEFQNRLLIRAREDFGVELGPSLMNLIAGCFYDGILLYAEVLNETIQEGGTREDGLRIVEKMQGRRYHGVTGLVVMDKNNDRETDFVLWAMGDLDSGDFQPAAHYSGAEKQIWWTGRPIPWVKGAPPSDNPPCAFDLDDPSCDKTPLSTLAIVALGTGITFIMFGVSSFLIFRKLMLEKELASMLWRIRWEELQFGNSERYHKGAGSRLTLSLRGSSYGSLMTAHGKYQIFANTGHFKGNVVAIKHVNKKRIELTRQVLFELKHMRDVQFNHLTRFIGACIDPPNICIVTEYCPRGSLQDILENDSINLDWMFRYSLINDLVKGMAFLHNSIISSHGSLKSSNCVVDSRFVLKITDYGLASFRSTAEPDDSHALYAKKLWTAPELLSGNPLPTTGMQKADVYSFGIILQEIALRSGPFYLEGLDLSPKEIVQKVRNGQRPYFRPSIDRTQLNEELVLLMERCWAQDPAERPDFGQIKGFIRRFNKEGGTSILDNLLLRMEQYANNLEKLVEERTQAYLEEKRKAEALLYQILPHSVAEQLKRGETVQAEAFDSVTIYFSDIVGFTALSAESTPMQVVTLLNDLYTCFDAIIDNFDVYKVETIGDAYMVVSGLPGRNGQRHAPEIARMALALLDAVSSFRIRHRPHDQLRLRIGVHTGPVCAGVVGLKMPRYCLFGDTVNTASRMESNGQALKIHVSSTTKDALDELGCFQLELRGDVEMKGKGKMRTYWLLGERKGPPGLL
How it was run: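 cGMP-sensor HEK293/hNpr2 cells; 2% GloSensor reagent 2 h RT; compounds 30 min; baseline luminescence read; 1 nM hNppC agonist 20 min RT; final luminescence read by CCD camera. Antagonism = reduced post-agonist signal.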

[10] = biological target: Tyrosine-protein phosphatase non-receptor type substrate 1 (Homo sapiens) + Leukocyte surface antigen CD47 (Homo sapiens) (UniProt P78324+Q08722); experiment: CD47-SIRPalpha protein protein interaction - LANCE assay qHTS validation (AID 1347057; active means well fitted curve in the direction sought with a large enough effect in the signal ratio, with a control signal flat, not every such curve was filed as active; the % refers to the signal ratio)
Tyrosine-protein phosphatase non-receptor type substrate 1 (Homo sapiens) + Leukocyte surface antigen CD47 (Homo sapiens), sequence (P78324 whole entry, looked up): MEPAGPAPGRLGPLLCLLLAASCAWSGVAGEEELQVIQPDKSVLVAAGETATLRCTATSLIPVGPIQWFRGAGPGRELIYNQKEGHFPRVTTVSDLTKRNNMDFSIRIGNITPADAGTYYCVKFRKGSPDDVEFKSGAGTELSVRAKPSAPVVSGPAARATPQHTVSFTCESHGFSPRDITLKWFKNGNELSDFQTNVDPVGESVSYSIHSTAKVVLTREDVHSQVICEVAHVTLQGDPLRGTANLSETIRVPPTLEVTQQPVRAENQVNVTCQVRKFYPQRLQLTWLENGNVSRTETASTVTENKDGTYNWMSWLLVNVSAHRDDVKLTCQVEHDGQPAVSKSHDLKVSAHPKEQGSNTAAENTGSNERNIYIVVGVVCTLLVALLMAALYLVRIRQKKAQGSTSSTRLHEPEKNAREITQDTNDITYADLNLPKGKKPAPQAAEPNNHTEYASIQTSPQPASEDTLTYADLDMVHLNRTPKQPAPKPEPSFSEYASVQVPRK
Tyrosine-protein phosphatase non-receptor type substrate 1 (Homo sapiens) + Leukocyte surface antigen CD47 (Homo sapiens), sequence (Q08722 whole entry, looked up): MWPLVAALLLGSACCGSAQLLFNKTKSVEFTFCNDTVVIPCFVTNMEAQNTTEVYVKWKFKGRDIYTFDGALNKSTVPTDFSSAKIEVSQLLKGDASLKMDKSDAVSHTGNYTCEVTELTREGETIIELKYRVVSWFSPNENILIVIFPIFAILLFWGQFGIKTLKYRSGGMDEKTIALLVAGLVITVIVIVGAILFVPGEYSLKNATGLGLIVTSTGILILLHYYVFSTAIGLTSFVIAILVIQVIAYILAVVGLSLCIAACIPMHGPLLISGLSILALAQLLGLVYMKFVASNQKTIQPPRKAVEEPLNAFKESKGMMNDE
How it was run: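 First, His-tagged CD47 and Eu-labelled anti-His antibody met the compound for 30 min; next, site-specifically biotinylated SIRPalpha was added for 30 min; finally streptavidin-APC was added before reading the TR-FRET ratio.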

[11] = qHTS profiling of the MIPE4 collection as inhibitors of Plasmodium falciparum (DD2) proliferation (AID 743345; call rule not given here); conditions: P. falciparum Dd2 in erythrocytes, SYBR Green DNA, 72 h; at 28.5 µM (top of the series) unless noted
How it was run: (§1)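 Erythrocytes infected with P. falciparum (0.3% parasitemia, 2.5% hematocrit) incubated with compounds 72 h at 37 C, 5% CO2. Lysis with saponin/Triton buffer containing SYBR Green I, overnight at room temperature in the dark; DNA fluorescence (485/535 nm) normalised to 0.29 uM artemisinin and DMSO.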

[12] = qHTS profiling of the MIPE4 collection as inhibitors of Plasmodium falciparum (DD2) proliferation (Rep 2) (AID 743346; call rule not given here); conditions: P. falciparum Dd2 in erythrocytes, SYBR Green DNA, 72 h; at 28.5 µM (top of the series) unless noted
How it was run: as §1

[13] = qHTS profiling of the MIPE4 collection as inhibitors of Plasmodium falciparum (HB3) proliferation (AID 743347; call rule not given here); conditions: P. falciparum HB3 in erythrocytes, SYBR Green DNA, 72 h; at 28.5 µM (top of the series) unless noted
How it was run: as §1

In the case of `COc1cc2c(cc1OC)C(C(C(=O)N(CCc1ccc(OC)c(OC)c1OC)CCc1ccc(OC)c(OC)c1OC)c1ccccc1)=NCC2` (stereo unspecified), the outcome [1] is reported as “inactive”, the outcome [2] is reported as “inactive” and the Potency [3] is reported as “inactive”. The Potency [4] was “inactive”, the Potency [5] was 9.2 µM (active) and the Potency [6] was “inactive”.

In the case of `COc1ccc(/C=C/C(=O)c2ccc(OC)cc2OC)cc1`, the outcome [1] is reported as “inactive”, the outcome [2] is reported as “inactive” and the Potency [3] is reported as “inactive”. The Potency [4] was “inactive” and the Potency [6] was “inactive”.

For `Nc1ccc(/C=C/c2ccc(N)cc2S(=O)(=O)O)c(S(=O)(=O)O)c1`, the activity change, negative = inhibition [1] was -14.7% [at 0.568 µM] (inactive), the activity change, negative = inhibition [2] was -3.2% [at 0.568 µM] (inactive) and the Potency [3] was “inactive”. The Potency [4] was “inactive”, the Potency [5] was “inactive” and the activity change, negative = inhibition [6] was -8.83% [at 0.593 µM] (inactive).

With `c1ccc(CNCCNCc2ccccc2)cc1` the outcome [1] was “inactive”, the outcome [2] was “inactive” and the Potency [3] was “inactive”. The Potency [4] was “inactive”, the Potency [5] was “inactive” and the Potency [6] was “inactive”.

For `C[C@]12CC[C@H]3[C@@H](CCC4=CC(=O)CC[C@@]43C)[C@@H]1CC[C@@H]2C(=O)CO`, the outcome [1] was “inactive”, the outcome [2] was “inactive” and the Potency [3] was “inactive”. For the same compound, the Potency [4] was “inactive” and the Potency [6] was “inactive”.

In the case of `CC[C@H](C)C(=O)O[C@H]1CCC=C2C=C[C@H](C)[C@H](CC[C@@H]3C[C@@H](O)CC(=O)O3)[C@H]21`, the outcome [1] is reported as “inactive”, the outcome [2] is reported as “inactive” and the Potency [3] is reported as “inactive”. The Potency [4] was “inactive”, the outcome [7] was “inactive” and the outcome [8] was “inactive”. The outcome [9] was “inactive”, the Potency [6] was “inactive” and the outcome [10] was “inactive”.

In the case of `CN1C(CCl)Nc2cc(Cl)c(S(N)(=O)=O)cc2S1(=O)=O` (stereo unspecified), the outcome [1] is reported as “inactive”, the outcome [2] is reported as “inactive” and the Potency [3] is reported as “inactive”. For the same compound, the Potency [4] was “inactive” and the Potency [6] was “inactive”.

For `CC(=O)CC(c1ccc([N+](=O)[O-])cc1)c1c(O)c2ccccc2oc1=O` (stereo unspecified), the outcome [1] was “inactive”, the outcome [2] was “inactive” and the Potency [3] was “inactive”. The Potency [4] was “inactive” and the Potency [6] was “inactive”.

With `CCCCCCc1ccc(O)cc1O` the outcome [1] was “inactive”, the outcome [2] was “inactive” and the Potency [3] was “inactive”. For the same compound, the Potency [4] was “inactive”, the Potency [5] was “inactive” and the Potency [6] was “inactive”.

In the case of `CCOC(=O)[C@H](CCc1ccccc1)N[C@@H](C)C(=O)N1Cc2ccccc2C[C@H]1C(=O)O`, the outcome [1] is reported as “inactive”, the outcome [2] is reported as “inactive” and the Potency [3] is reported as “inactive”. For the same compound, the Potency [4] was “inactive”, the Potency [5] was “inactive” and the Potency [6] was “inactive”.

In the case of `C[C@]12CC[C@@H]3c4ccc(O)cc4CC[C@H]3[C@@H]1C[C@@H](O)[C@@H]2O`, the outcome [1] is reported as “inactive”, the outcome [2] is reported as “inactive” and the Potency [3] is reported as “inactive”. The Potency [4] was “inactive”, the Potency [5] was “inactive” and the Potency [6] was “inactive”.

With `NCCc1ccn[nH]1` the outcome [1] was “inactive”, the outcome [2] was “inactive” and the Potency [3] was “inactive”. For the same compound, the Potency [4] was “inactive” and the Potency [6] was “inactive”.

For `CCN1CCCC1=O`, the outcome [1] was “inactive”, the outcome [2] was “inactive” and the Potency [3] was “inactive”. For the same compound, the Potency [4] was “inactive”, the Potency [5] was “inactive” and the Potency [6] was “inactive”.

For `CC(=O)OCC(=O)NCCCOc1cccc(CN2CCCCC2)c1`, the outcome [1] was “inactive”, the outcome [2] was “inactive” and the Potency [3] was “inactive”. For the same compound, the Potency [4] was “inactive” and the Potency [6] was “inactive”.

In the case of `COc1cc(-c2ccc(=O)[nH]n2)ccc1OC(F)F`, the outcome [1] is reported as “inactive”, the outcome [2] is reported as “inactive” and the Potency [3] is reported as “inactive”. For the same compound, the Potency [4] was “inactive”, the Potency [5] was 0.116 µM (active) and the Potency [6] was “inactive”.

With `CCCC(=O)Nc1ccc(OCC(O)CNC(C)C)c(C(C)=O)c1` (stereo unspecified) the outcome [1] was “inactive”, the outcome [2] was “inactive” and the Potency [3] was “inactive”. The Potency [4] was “inactive” and the Potency [6] was “inactive”.

For `C=C1C(=C/C=C2\CCC[C@]3(C)[C@@H]([C@H](C)/C=C/[C@@H](O)C4CC4)CC[C@@H]23)C[C@@H](O)C[C@@H]1O`, the outcome [1] was “inactive”, the outcome [2] was “inactive” and the Potency [3] was “inactive”. For the same compound, the Potency [4] was “inactive”, the Potency [5] was 8.2 µM (active) and the Potency [6] was “inactive”.

With `C#C[C@]1(O)CC[C@H]2[C@@H]3CCC4=CC(=O)CC[C@@H]4[C@H]3CC[C@@]21C` the outcome [1] was “inactive”, the outcome [2] was “inactive” and the Potency [3] was “inactive”. The Potency [4] was “inactive” and the Potency [6] was “inactive”.

With `Cc1c(F)c(N2CCNC(C)C2)cc2c1c(=O)c(C(=O)O)cn2C1CC1` (stereo unspecified) the outcome [1] was “inactive”, the outcome [2] was “inactive” and the Potency [3] was “inactive”. The Potency [4] was “inactive” and the Potency [6] was “inactive”.

With `CC(C)(Oc1ccc(Cl)cc1)C(=O)O` the outcome [1] was “inactive”, the outcome [2] was “inactive” and the Potency [3] was “inactive”. The Potency [4] was “inactive” and the Potency [6] was “inactive”.

In the case of `Cc1cccc(C)c1NC(=O)CN1CCN(CCCC(c2ccc(F)cc2)c2ccc(F)cc2)CC1`, the parasite growth remaining, % of DMSO control (lower = more inhibition) [11] is reported as 52.4%, the parasite growth, % of control (lower = inhibition) [12] is reported as 19.6% and the growth, % of control [13] is reported as 8.04%. For the same compound, the outcome [1] was “inactive”, the outcome [2] was “inactive” and the Potency [3] was “inactive”. For the same compound, the Potency [4] was “inactive” and the Potency [6] was “inactive”.

In the case of `O=C1OC(c2ccc(O)cc2)(c2ccc(O)cc2)c2ccccc21`, the outcome [1] is reported as “inactive”, the outcome [2] is reported as “inactive” and the Potency [3] is reported as “inactive”. For the same compound, the Potency [4] was “inactive” and the Potency [6] was “inactive”.

In the case of `CN(C)CC/C=C1/c2ccccc2COc2ccc(CC(=O)O)cc21`, the outcome [1] is reported as “inactive”, the outcome [2] is reported as “inactive” and the Potency [3] is reported as “inactive”. The Potency [5] was “inactive” and the Potency [6] was “inactive”.

For `C[C@@H](CN(C)C)CN1c2ccccc2Sc2ccccc21`, the outcome [1] was “inactive”, the outcome [2] was “inactive” and the Potency [3] was “inactive”. For the same compound, the Potency [4] was “inactive” and the Potency [6] was “inactive”.

With `CCCCOc1ccc(OCCCN2CCOCC2)cc1` the outcome [1] was “inactive”, the outcome [2] was “inactive” and the Potency [3] was “inactive”. The Potency [4] was “inactive” and the Potency [6] was “inactive”.

For `NC(=O)c1cc[n+](CC2=C(C(=O)[O-])N3C(=O)[C@@H](NC(=O)Cc4cccs4)[C@H]3SC2)cc1`, the outcome [1] was “inactive”, the outcome [2] was “inactive” and the Potency [3] was “inactive”. The Potency [4] was “inactive” and the Potency [6] was “inactive”.

For `COc1cccc(OC)c1C(=O)N[C@@H]1C(=O)N2[C@@H]1SC(C)(C)[C@@H]2C(=O)O`, the outcome [1] was “inactive”, the outcome [2] was “inactive” and the Potency [3] was “inactive”. The Potency [4] was “inactive” and the Potency [6] was “inactive”.

In the case of `CCN(CC)C(=O)N1CCN(C)CC1`, the outcome [1] is reported as “inactive”, the outcome [2] is reported as “inactive” and the Potency [3] is reported as “inactive”. The Potency [4] was “inactive” and the Potency [6] was “inactive”.

With `NCCC(O)(P(=O)(O)O)P(=O)(O)O` the outcome [1] was “inactive”, the outcome [2] was “inactive” and the Potency [3] was “inactive”. The Potency [4] was “inactive” and the Potency [6] was “inactive”.

With `CC(=O)N/N=C/c1ccc([N+](=O)[O-])o1` the outcome [1] was “inactive”, the outcome [2] was “inactive” and the Potency [3] was “inactive”. The Potency [5] was “inactive” and the Potency [6] was “inactive”.

In the case of `CCCCc1nc(Cl)c(CO)n1Cc1ccc(-c2ccccc2-c2nn[nH]n2)cc1`, the outcome [1] is reported as “inactive”, the outcome [2] is reported as “inactive” and the Potency [3] is reported as “inactive”. For the same compound, the Potency [4] was “inactive” and the Potency [6] was “inactive”.

From PubChem BioAssay (NCATS)
